Test results taken from publication PMC7862700, “An all-to-all approach to the identification of sequence-specific readers for epigenetic DNA modifications on cytosine”.

Assays:
Test in all cases: DAPPL (digital affinity profiling via proximity ligation, sequencing); 10 mM Tris-HCl pH 7.5, 50 mM NaCl, 1 mM DTT, 4% glycerol, room temperature, 30 min; GST-TFs on glutathione beads, 16-mer random dsDNA library, 0.1% formaldehyde crosslink after washing; high values mean tight binding
FLI1 = target: T1, FLI1 (Homo sapiens, UniProt Q01543 1-452); conditions: protein: recombinant; tags: N-terminal GST; dsDNA, one strand shown
T1 sequence: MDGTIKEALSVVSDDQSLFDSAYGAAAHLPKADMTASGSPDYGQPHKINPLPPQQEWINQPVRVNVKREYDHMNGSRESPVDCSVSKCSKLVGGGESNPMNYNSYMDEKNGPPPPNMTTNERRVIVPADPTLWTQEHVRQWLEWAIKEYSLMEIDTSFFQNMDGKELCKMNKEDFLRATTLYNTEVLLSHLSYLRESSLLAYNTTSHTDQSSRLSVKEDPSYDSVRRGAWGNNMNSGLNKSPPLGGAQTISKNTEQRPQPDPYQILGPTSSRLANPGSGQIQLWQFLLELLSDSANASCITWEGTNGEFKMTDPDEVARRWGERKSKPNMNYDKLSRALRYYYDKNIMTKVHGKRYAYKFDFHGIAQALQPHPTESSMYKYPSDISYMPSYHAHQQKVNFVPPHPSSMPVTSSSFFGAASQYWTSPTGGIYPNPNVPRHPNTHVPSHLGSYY
Procedure, shortened: (§1)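 In yeast, human transcription factors were expressed with a GST fusion, then pulled down on glutathione beads and given DNA barcodes. Pooled with a tag-only sample, they were exposed to 200 nmole of a 16-mer random double-stranded DNA library (Tris/NaCl/DTT/glycerol buffer, room temperature, 30 min), washed, crosslinked with 0.1% formaldehyde, proximity-ligated using BsaI/T4 ligase for 1 h at 37 °C, PCR-amplified and read on an Illumina NextSeq500. Each hexamer's frequency of reads for a factor, divided by the matching frequency for the tag-only sample, gives the binding signal.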

ELK1 = target: T2, ELK1 (Homo sapiens, UniProt P19419 1-428); conditions: protein: recombinant; tags: N-terminal GST; dsDNA, one strand shown
T2 sequence: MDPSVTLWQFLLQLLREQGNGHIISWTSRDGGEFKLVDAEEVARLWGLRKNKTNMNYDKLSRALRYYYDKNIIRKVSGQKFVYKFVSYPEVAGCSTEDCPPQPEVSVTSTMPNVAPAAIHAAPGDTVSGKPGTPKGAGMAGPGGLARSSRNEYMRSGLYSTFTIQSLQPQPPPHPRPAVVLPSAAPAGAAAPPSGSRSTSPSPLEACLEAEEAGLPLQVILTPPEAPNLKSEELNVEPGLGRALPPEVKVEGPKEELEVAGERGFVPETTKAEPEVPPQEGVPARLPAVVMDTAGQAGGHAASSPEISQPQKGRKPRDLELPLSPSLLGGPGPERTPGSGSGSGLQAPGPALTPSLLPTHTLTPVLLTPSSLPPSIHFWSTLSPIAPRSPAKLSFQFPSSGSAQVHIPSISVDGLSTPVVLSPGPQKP
Procedure, shortened: as §1

GABPA = target: T3, GABPA (Homo sapiens, UniProt Q06546 1-454); conditions: protein: recombinant; tags: N-terminal GST; dsDNA, one strand shown
T3 sequence: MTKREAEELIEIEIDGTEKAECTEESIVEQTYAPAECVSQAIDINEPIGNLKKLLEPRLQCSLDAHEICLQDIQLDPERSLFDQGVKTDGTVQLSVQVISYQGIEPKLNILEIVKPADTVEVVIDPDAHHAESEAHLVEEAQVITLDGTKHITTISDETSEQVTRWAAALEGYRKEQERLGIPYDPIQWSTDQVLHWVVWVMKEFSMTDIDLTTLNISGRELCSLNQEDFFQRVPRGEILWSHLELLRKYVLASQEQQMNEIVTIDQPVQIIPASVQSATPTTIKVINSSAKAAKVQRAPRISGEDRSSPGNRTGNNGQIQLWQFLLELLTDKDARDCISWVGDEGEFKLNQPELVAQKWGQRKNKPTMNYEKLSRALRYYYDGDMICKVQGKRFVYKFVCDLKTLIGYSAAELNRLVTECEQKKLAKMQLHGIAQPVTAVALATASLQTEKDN
Procedure, shortened: as §1

ERG = target: T4, ERG (Homo sapiens, UniProt P11308 1-479); conditions: protein: recombinant; tags: N-terminal GST; dsDNA, one strand shown
T4 sequence: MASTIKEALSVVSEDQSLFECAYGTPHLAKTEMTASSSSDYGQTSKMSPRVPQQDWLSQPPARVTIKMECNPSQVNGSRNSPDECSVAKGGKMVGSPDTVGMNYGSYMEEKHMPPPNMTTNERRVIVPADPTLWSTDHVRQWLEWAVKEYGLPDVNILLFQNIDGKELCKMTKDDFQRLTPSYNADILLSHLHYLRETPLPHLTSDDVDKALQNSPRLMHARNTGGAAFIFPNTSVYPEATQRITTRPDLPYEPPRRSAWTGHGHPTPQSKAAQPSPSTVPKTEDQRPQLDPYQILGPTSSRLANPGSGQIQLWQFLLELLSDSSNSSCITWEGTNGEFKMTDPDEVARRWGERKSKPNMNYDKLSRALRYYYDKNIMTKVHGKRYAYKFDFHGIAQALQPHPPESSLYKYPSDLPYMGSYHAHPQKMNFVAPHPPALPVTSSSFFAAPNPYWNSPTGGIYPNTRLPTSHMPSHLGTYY
Procedure, shortened: as §1

ELF1 = ELF1 (Homo sapiens, UniProt P32519 1-619); conditions: protein: recombinant; tags: N-terminal GST; dsDNA, one strand shown
Procedure, shortened: as §1

EHF = target: T5, EHF (Homo sapiens, UniProt Q9NZC4 1-300); conditions: protein: recombinant; tags: N-terminal GST; dsDNA, one strand shown
T5 sequence: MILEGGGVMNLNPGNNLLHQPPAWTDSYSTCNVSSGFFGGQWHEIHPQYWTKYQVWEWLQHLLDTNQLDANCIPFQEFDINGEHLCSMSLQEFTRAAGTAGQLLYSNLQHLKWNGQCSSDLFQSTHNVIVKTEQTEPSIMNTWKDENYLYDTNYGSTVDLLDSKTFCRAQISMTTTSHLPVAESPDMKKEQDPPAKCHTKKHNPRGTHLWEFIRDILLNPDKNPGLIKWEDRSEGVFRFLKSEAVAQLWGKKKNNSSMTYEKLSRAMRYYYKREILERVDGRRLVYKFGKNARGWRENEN
Procedure, shortened: as §1

SPI1 = SPI1 (Homo sapiens, UniProt P17947 1-270); conditions: protein: recombinant; tags: N-terminal GST; dsDNA, one strand shown
Procedure, shortened: as §1

SPIB = SPIB (Homo sapiens, UniProt Q01892 1-262); conditions: protein: recombinant; tags: N-terminal GST; dsDNA, one strand shown
Procedure, shortened: as §1

ELK3 = target: T6, ELK3 (Homo sapiens, UniProt P41970 1-407); conditions: protein: recombinant; tags: N-terminal GST; dsDNA, one strand shown
T6 sequence: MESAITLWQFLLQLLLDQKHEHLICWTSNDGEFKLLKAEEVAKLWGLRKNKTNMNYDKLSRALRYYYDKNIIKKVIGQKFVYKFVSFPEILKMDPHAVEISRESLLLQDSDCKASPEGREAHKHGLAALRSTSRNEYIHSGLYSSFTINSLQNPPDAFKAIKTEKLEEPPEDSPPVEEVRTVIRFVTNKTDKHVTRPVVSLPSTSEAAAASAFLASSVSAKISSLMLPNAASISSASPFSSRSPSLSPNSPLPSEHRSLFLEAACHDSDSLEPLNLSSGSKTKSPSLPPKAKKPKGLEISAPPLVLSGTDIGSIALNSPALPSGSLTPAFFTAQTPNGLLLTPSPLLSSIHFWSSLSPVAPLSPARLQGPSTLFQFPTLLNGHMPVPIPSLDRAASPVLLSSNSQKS
Procedure, shortened: as §1

FEV = target: T7, FEV (Homo sapiens, UniProt Q99581 1-238); conditions: protein: recombinant; tags: N-terminal GST; dsDNA, one strand shown
T7 sequence: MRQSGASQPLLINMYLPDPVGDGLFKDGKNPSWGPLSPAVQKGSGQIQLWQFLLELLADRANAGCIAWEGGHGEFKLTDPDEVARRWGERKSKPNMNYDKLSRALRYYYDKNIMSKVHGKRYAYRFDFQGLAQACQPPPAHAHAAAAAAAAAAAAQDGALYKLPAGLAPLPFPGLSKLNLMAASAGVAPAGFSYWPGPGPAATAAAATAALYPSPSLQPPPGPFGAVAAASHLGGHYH
Procedure, shortened: as §1

ETV5 = ETV5 (Homo sapiens, UniProt P41161 1-510); conditions: protein: recombinant; tags: N-terminal GST; dsDNA, one strand shown
Procedure, shortened: as §1

HSF1 = HSF1 (Homo sapiens, UniProt Q00613 1-529); conditions: protein: recombinant; tags: N-terminal GST; chain copies: 3; dsDNA, one strand shown
Procedure, shortened: as §1

SPIC = target: T8, SPIC (Homo sapiens, UniProt Q8N5J4 1-248); conditions: protein: recombinant; tags: N-terminal GST; dsDNA, one strand shown
T8 sequence: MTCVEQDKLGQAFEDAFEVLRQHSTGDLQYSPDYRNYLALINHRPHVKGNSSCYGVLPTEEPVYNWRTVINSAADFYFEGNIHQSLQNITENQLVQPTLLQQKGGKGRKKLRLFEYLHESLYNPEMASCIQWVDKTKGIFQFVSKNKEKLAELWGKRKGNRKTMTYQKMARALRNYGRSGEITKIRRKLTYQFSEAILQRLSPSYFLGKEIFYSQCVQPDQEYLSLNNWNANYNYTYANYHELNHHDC
Procedure, shortened: as §1

ELF4 = ELF4 (Homo sapiens, UniProt Q99607 1-663); conditions: protein: recombinant; tags: N-terminal GST; dsDNA, one strand shown
Procedure, shortened: as §1

ELK4 = target: T9, ELK4 (Homo sapiens, UniProt P28324-2 1-405); conditions: protein: recombinant; tags: N-terminal GST; dsDNA, one strand shown
T9 sequence: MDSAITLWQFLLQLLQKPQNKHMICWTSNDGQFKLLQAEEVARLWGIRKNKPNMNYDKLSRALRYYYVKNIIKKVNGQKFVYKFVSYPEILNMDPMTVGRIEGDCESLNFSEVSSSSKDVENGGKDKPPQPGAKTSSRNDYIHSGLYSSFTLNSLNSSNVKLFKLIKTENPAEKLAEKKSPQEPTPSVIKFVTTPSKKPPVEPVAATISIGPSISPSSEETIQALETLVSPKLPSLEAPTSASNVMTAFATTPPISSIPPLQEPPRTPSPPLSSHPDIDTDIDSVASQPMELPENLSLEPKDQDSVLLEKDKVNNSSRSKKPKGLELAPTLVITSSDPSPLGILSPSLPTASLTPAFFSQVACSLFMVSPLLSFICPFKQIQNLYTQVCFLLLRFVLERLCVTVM
Procedure, shortened: as §1

ETV2 = target: T10, ETV2 (Homo sapiens, UniProt O00321 1-342); conditions: protein: recombinant; tags: N-terminal GST; dsDNA, one strand shown
T10 sequence: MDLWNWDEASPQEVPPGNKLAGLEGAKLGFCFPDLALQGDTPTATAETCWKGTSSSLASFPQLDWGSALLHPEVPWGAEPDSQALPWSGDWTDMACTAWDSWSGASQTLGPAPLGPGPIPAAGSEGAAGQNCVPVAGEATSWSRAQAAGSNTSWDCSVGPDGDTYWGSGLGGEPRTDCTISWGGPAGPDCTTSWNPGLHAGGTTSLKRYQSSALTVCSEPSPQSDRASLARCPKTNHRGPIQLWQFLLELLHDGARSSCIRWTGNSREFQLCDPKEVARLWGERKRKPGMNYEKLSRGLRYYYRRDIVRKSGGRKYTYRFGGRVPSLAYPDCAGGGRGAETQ
Procedure, shortened: as §1

ELF3 = target: T11, ELF3 (Homo sapiens, UniProt P78545 1-371); conditions: protein: recombinant; tags: N-terminal GST; dsDNA, one strand shown
T11 sequence: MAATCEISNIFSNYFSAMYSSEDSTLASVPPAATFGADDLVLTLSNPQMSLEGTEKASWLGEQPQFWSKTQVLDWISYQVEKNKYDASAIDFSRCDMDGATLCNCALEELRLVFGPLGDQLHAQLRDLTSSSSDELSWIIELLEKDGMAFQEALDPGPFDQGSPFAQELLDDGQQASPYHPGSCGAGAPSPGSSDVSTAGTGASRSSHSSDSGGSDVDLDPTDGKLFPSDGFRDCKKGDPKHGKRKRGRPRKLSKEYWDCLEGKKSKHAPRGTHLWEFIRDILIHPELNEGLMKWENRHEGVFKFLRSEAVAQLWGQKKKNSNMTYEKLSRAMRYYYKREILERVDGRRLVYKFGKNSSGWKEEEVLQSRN
Procedure, shortened: as §1

ETV1 = ETV1 (Homo sapiens, UniProt P50549 1-477); conditions: protein: recombinant; tags: N-terminal GST; dsDNA, one strand shown
Procedure, shortened: as §1

Sequence of ELF4 (Q99607 whole entry): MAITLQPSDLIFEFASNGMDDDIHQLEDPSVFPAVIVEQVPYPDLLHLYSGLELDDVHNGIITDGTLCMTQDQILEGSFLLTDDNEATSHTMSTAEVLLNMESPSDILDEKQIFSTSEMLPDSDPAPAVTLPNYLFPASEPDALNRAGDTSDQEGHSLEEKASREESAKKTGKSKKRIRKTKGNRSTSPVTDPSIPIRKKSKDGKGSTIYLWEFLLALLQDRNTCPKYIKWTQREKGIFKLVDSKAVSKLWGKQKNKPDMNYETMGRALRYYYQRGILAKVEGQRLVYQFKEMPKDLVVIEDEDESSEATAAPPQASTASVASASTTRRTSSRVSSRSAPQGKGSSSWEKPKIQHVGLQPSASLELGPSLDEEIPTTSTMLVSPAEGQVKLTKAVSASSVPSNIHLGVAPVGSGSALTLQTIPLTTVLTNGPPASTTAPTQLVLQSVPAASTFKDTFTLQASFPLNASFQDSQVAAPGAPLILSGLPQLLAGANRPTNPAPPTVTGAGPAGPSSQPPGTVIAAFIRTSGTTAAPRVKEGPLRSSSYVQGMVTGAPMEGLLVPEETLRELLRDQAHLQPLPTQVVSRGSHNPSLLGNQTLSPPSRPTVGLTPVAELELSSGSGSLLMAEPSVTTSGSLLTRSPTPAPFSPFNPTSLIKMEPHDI
Sequence of ELF1 (P32519 whole entry): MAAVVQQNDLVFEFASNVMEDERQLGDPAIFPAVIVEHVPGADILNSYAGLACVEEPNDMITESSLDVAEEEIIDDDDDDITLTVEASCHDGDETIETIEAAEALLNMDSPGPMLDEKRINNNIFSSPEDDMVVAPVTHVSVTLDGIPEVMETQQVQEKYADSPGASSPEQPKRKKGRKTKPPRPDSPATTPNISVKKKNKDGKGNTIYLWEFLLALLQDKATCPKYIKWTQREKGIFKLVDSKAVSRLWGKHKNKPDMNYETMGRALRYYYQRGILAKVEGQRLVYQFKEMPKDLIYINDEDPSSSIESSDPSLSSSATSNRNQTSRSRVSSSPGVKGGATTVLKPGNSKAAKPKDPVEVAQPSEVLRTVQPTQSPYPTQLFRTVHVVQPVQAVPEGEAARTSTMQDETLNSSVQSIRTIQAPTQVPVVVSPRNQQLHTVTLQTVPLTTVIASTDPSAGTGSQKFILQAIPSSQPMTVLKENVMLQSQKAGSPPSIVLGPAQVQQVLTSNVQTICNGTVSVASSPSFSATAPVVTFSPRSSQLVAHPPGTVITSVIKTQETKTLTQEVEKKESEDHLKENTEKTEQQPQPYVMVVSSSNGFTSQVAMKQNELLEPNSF
Sequence of HSF1 (Q00613 whole entry): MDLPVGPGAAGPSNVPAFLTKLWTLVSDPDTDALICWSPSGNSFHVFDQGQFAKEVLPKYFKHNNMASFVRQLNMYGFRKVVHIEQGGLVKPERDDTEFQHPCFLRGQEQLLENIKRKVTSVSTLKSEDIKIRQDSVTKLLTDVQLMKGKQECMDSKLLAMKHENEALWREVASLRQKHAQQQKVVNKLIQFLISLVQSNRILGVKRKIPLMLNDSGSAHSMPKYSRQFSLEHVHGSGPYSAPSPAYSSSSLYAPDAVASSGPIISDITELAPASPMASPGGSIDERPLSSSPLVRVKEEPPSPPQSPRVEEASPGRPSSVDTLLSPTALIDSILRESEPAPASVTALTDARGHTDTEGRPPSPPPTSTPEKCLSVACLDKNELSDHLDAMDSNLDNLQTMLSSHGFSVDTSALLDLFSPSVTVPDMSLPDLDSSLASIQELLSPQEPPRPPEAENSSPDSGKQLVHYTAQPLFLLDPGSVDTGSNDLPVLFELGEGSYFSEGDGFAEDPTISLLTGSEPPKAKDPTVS
Sequence of ETV5 (P41161 whole entry): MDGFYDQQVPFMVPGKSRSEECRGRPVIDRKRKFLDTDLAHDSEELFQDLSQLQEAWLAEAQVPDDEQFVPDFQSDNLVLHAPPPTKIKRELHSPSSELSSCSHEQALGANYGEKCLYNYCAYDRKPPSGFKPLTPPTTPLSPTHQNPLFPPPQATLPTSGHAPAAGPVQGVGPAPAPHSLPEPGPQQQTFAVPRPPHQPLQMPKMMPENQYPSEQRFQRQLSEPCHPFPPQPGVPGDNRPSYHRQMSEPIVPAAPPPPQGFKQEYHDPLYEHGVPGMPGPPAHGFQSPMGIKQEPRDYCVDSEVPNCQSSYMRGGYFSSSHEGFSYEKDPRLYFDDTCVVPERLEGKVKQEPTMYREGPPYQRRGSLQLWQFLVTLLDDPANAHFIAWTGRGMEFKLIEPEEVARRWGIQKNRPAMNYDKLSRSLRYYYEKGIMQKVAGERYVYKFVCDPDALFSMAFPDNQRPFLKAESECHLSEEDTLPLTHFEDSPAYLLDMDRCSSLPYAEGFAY
Sequence of SPIB (Q01892 whole entry): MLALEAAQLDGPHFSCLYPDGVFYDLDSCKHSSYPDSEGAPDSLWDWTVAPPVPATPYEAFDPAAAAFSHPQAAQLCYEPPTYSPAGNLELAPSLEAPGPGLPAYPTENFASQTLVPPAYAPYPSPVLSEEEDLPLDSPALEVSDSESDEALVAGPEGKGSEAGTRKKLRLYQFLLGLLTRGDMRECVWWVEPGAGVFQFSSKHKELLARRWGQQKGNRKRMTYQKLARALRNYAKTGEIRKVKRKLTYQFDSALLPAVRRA
Sequence of ETV1 (P50549 whole entry): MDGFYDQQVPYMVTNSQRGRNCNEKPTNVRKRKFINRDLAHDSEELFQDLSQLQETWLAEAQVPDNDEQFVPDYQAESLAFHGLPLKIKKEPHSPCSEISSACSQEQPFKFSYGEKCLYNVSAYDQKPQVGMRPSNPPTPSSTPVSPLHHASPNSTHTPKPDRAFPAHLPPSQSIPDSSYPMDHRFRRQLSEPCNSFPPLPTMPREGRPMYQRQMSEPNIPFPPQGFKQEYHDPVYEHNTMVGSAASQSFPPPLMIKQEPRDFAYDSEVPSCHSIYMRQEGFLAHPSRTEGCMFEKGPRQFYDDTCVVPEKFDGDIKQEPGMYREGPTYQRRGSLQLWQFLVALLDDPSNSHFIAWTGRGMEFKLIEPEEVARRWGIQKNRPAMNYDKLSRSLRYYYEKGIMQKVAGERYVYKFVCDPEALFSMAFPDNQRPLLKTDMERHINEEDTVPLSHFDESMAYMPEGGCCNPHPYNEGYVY

## CCACGC
FLI1
  binding signal: 1.28 fold enrichment (6-mer frequency, TF over GST control)
ELK1
  binding signal: 1.2 fold enrichment (6-mer frequency, TF over GST control)
GABPA
  binding signal: 1.28 fold enrichment (6-mer frequency, TF over GST control)
ERG
  binding signal: 1.16 fold enrichment (6-mer frequency, TF over GST control)
ELF1
  binding signal: 1.22 fold enrichment (6-mer frequency, TF over GST control)
EHF
  binding signal: 1.12 fold enrichment (6-mer frequency, TF over GST control)
SPI1
  binding signal: 1.07 fold enrichment (6-mer frequency, TF over GST control)
SPIB
  binding signal: 1.14 fold enrichment (6-mer frequency, TF over GST control)
ELK3
  binding signal: 1.31 fold enrichment (6-mer frequency, TF over GST control)
FEV
  binding signal: 1.2 fold enrichment (6-mer frequency, TF over GST control)
ETV5
  binding signal: 1.15 fold enrichment (6-mer frequency, TF over GST control)
HSF1
  binding signal: 1.05 fold enrichment (6-mer frequency, TF over GST control)
SPIC
  binding signal: 1.14 fold enrichment (6-mer frequency, TF over GST control)
ELF4
  binding signal: 1.22 fold enrichment (6-mer frequency, TF over GST control)
ELK4
  binding signal: 1.19 fold enrichment (6-mer frequency, TF over GST control)
ETV2
  binding signal: 1.14 fold enrichment (6-mer frequency, TF over GST control)
ELF3
  binding signal: 1.24 fold enrichment (6-mer frequency, TF over GST control)
ETV1
  binding signal: 1.24 fold enrichment (6-mer frequency, TF over GST control)
